Test results as given in PubChem BioAssay (NCI).
This is part of a sample that, as a whole, favours compounds with a hit. Of some 79,000 tested, about 15% had one in any assay. A number with no mark means an inactive call. Active and inactive are the calls of the source. Rule as the data show it: active = growth inhibition above about 70%; inactive = the rest.

Experiments:
[1] = NCI Yeast Anticancer Drug Screen. Data for the rad50 strain (AID 155);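 also: 0% = growth of vehicle-only cultures of the same strain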; conditions: S. cerevisiae rad50 strain growth inhibition; at 50.0 µM; hits give high values
Method in brief: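 Vehicle-treated cultures provide the reference for the growth inhibition reported for compound-exposed, repair-deficient yeast.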

[2] = NCI Yeast Anticancer Drug Screen. Data for the mec2-1 strain (AID 157); conditions: S. cerevisiae mec2-1 strain, at 50.0 µM, hits give high values
Method in brief: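 Growth inhibition is read against vehicle-treated controls after compound exposure of the mec2-1 yeast strain, which is defective in DNA damage repair or cell cycle control.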

[3] = NCI Yeast Anticancer Drug Screen. Data for the sgs1 mgt1 strain (AID 161);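 also: 0% = growth of cultures given vehicle only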; conditions: S. cerevisiae sgs1 mgt1 strain, at 50.0 µM, hits give high values
Method in brief: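 Percent growth inhibition was derived by comparing compound-exposed mutant yeast with vehicle-exposed cultures. The strain carries alterations in DNA damage repair.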

[4] = NCI Yeast Anticancer Drug Screen. Data for the cln2 rad14 strain (AID 165);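 also: 0% = growth equal to vehicle treated cultures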; conditions: S. cerevisiae cln2 rad14 strain, at 50.0 µM, hits give high values
Method in brief: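 Growth inhibition, relative to vehicle-treated controls, is the read-out. The test organism is a yeast strain with defined genetic alterations, cln2 rad14.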

[5] = NCI Yeast Anticancer Drug Screen. Data for the bub3 strain (AID 167); conditions: S. cerevisiae bub3 mutant strain, at 50.0 µM, hits give high values
Method in brief: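 Mutant yeast screening strain plus compound; vehicle-treated cultures serve as the 0% inhibition reference.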

[6] = NCI Yeast Anticancer Drug Screen. Data for the mlh1 rad18 strain (AID 175); conditions: S. cerevisiae mlh1 rad18 strain growth inhibition; at 50.0 µM; hits give high values
Method in brief: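 Cells of a genetically altered yeast strain, deficient in DNA damage repair, were treated with compound. Their growth was then compared with that of vehicle-treated cultures to give inhibition.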

| SMILES | growth inhibition [1] | growth inhibition [2] | growth inhibition [3] | growth inhibition [4] | growth inhibition [5] | growth inhibition [6] |
| --- | --- | --- | --- | --- | --- | --- |
| COc1nc2c(c(=O)n1C)N(C(C)=O)C1C(N2)OCC(OC(C)=O)C1OC(C)=O (stereo unspecified) | -13.4% | 8.65% | -2.55% | 5.45% | -7.6% | -32.1% |
| O=C1C=C(c2ccccc2)CC1 | -17.8% | 2.55% | -6.05% | 8.4% | 13.1% | 0.95% |
| O=C(O)c1ncnn1-c1ccccc1 | 4.7% | 18.9% | 17.4% | -5.95% | 18.8% | 1.55% |
| S=c1nc[nH]c2c1ncn2C1CCCC1 | -2.25% | -4.75% | -4.55% | -14.9% | -0.3% | -3.1% |
| [N-]=[N+]=C1C(=O)NC(=O)N2C3OC(CO[C@@H]12)C(O)C3O (stereo partly specified) | -24.2% | -1.65% | -16.2% | 32.2% | -8.2% | -39% |
| Cc1cc2nc(-c3ccccn3)c(-c3ccccn3)nc2cc1C | 2.05% | -18.9% | 6.9% | 20.1% | -7.75% | 21.4% |
| C=Cc1ccc(C[n+]2cccc(C(N)=O)c2)cc1 | -15.2% | -17% | -2.95% | -1.75% | 17.2% | -35.9% |
| COc1cc2c(cc1OC)C(c1cc(OC)c(OC)c(OC)c1)C1(O)C(=O)OCC1(O)C2 (stereo unspecified) | 20.1% | -8.25% | 13.1% | 21.8% | 19.4% | 20.2% |
| O=C(O)c1cc(Cl)ccc1-c1ccc(Cl)cc1C(=O)Nc1ccc2c(c1)Cc1cc(Cl)cc(Cl)c1-2 | 96.2% (active) | 97.5% (active) | 97.8% (active) | 97.2% (active) | 95.6% (active) | 97.3% (active) |
| CC(Cl)CN1c2ccccc2Sc2ccc(Cl)cc21 (stereo unspecified) | 33% | -5.4% | 2.35% | 23% | 5.35% | 16.8% |
| COc1ccc(/C=N\NC(=O)N/N=C/c2ccc(OC)c(Br)c2)cc1Br | 44.3% | 39.7% | 44.6% | 49.5% | 39.2% | 71.7% (active) |
| COC(=O)C(C(=O)C(=O)NC1=C(Cl)C(=O)c2ccccc2C1=O)c1csc(-n2nc(-c3ccccc3)cc2-c2ccccc2)n1 (stereo unspecified) | -0.4% | -26.6% | -14.4% | 0.85% | 26.1% | -5.4% |
| N#CCCCCCCCCC(=O)O | -14.6% | -14.4% | 6.9% | -18.4% | -39.5% | -11.5% |
| C[C@H]1CC[C@@]2(OC1)O[C@H]1C[C@H]3[C@@H]4CC[C@@H]5C[C@@H](OC6OC(CO)C(O)C(O)C6OC6OC(CO)C(O)C(O)C6O)CC[C@]5(C)[C@H]4CC[C@]3(C)[C@H]1[C@@H]2C (stereo partly specified) | 54.2% | 68.4% | 37.8% | 19.3% | -16.2% | 90.5% (active) |
| CC(=O)Nc1ccc(S(=O)(=O)N2c3ccccc3Sc3ccccc32)cc1 | 8.95% | -5.9% | 4.95% | 3.05% | -1.5% | 4.2% |
| COC1C=CC2OC(c3ccccc3)OCC2O1 (stereo unspecified) | -16.2% | 9.1% | -9.6% | -35% | 10% | -1.65% |
| CNc1nnnn1C1OC(CO)C(O)C1O (stereo unspecified) | -2.15% | -8.9% | -9.6% | 9.35% | -10.7% | -21.4% |
| CCOC(=O)/C(=C\c1cc(OC)ccc1OC)P(=O)(OCC)OCC | 39.2% | 25.9% | 18.4% | 21.9% | 7.6% | 16.8% |
| COc1cc(/C=C2/C(=O)N(c3ccccc3)N=C2C)cc(OC)c1OC | 12.6% | -3.4% | 24.1% | 2.5% | 11.6% | 17.9% |
| CC(=O)OC1CC[C@@]2(C)C(C1)CC(OC(C)=O)[C@@H]1C2CC(OC(C)=O)[C@]2(C)C(C(C)CC=C(c3ccc(Cl)cc3)c3ccc(Cl)cc3)CCC12 (stereo partly specified) | 0.4% | 2.8% | 3.05% | 11.1% | 20.5% | 5% |
| CCCCCCCCCCCCCCCCN(C)C(=S)c1ccc(OC)cc1 | 25.4% | -3.4% | -1.8% | -3.15% | -1% | -8.4% |

| SMILES | growth inhibition [1] | growth inhibition [2] | growth inhibition [3] | growth inhibition [4] | growth inhibition [5] | growth inhibition [6] |
| --- | --- | --- | --- | --- | --- | --- |
| O=[N+]([O-])c1ccc2nc(C(F)(F)F)cc(Cl)c2c1 | 7.35% | 5.3% | 2% | -66.9% | -1.1% | -9.75% |
| O=C(O)COc1ccccc1Cl | 34.6% | 13.3% | 22.5% | 19.8% | 26.1% | 11.8% |
| COC(=O)C1C2CC3C(OC(=O)C31)C2OC(=O)[C@](OC)(c1ccccc1)C(F)(F)F (stereo partly specified) | 24.2% | 20.9% | 10.6% | -25.4% | 15.5% | 28.6% |
| CC(=O)OC(C(=O)O)C(OC(C)=O)C(OC(C)=O)C(=O)O (stereo unspecified) | 21.5% | 19.2% | 13.8% | -5.85% | 5.7% | 8.4% |
| OCCSC(SCCO)=C(SCCO)SCCO | 9.85% | -15.7% | -1.55% | -13.2% | 1.35% | 2.75% |
| COC1=CC(=O)C=C(OC)C1=O | -2.55% | -12.8% | -28.6% | 6.25% | -25.4% | -11.6% |
| c1ccc(Cc2[nH]nc(-c3n[nH]c(Cc4ccccc4)c3-c3ccccc3)c2-c2ccccc2)cc1 | -28.8% | 18.1% | -9.65% | -8.35% | -20.6% | 8.4% |
| NC(=O)NC(c1ccc(O)cc1)c1cc2c(cc1O)OCO2 (stereo unspecified) | -4% | 1.9% | -11.8% | -36.8% | 5.75% | -0.55% |
| C#CCOC(=O)c1ccc(C(=O)OCC#C)cc1 | 11.9% | -17.3% | -9.3% | 8.35% | 3.15% | -20.7% |
| On1c(-c2ccccc2)c(-c2c(-c3ccccc3)n(O)c3ccccc23)c2ccccc21 | 0% | 6.45% | -4.9% | -24.2% | -7.6% | 15.8% |
| COC(=O)C(Cc1ccccc1)NP(=O)(O)OCC1OC(n2cc(I)c(=O)[nH]c2=O)CC1O (stereo unspecified) | -11.8% | -2.65% | -15.2% | -10.5% | -10.1% | 0.85% |
| O=C(O)c1cnccn1 | 18.8% | 4.3% | 16.9% | 12.6% | 1.2% | 17.9% |
| CCCCCCCCCCCCC(N)C(=O)O (stereo unspecified) | 3.55% | -9.15% | 28% | -15.8% | 6.7% | -1.3% |
| OCC(O)C1OC(n2cnc3c(=S)nc[nH]c32)C(O)C1O (stereo unspecified) | 2.85% | -6.75% | -3.8% | -42.8% | -6.5% | -10.6% |
| Clc1ccc(OCC(COc2ccc(Cl)cc2)(COc2ccc(Cl)cc2)COc2ccc(Cl)cc2)cc1 | -0.75% | 2.75% | -4.8% | 5.9% | -4.45% | 0.7% |
| CC(=O)/C(=C\c1ccccc1F)C(=O)CCN(C)C | 7.95% | 6.55% | 8.05% | 12.2% | 13.6% | 28.3% |
| CCCSc1nc2c(=O)n(C)c(=O)[nH]c2n1C | -10.2% | -1.8% | -6.95% | -36.3% | -12.2% | -3.55% |
| CC1(C)CC(=O)C(/C=N/C(=S)NCc2ccccc2)=C(O)C1 | -35.4% | -49.1% | -16% | 14.4% | -2.45% | -20.8% |
| C=C(C)CNC(C)=O | -7.75% | 3% | 0% | 0% | 3.4% | 1.95% |
| CCC/C=C1\CCC(CN(C)C)C1=O (stereo unspecified) | -9.8% | 7.85% | 18.6% | -1.4% | -11.9% | 15.1% |
